“And” between values parts separate entries of the source, which are not always exact repeats. Equal values may be shown once. Hit rate of the full screen: of about 5,500 compounds, about 2,000 (36%) were called active. Another 18% or so got no clear call; they are omitted. Rule as the data show it: active = normalized growth mostly below about 0.91 (no sharp cut-off); inconclusive = no clear call, values can overlap the other calls; inactive = mostly above about 0.92. The list shows a part of the results.
Assay: chemical genetic growth profiling, strain panel (AID 1159580);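 also: tested at 20 µM; growth read once vehicle control cultures reached saturation at 30 °C; 1 = growth at the plate median or of vehicle wells; lower values mean less growth of the strain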
Conditions: S. cerevisiae deletion strains, growth OD

Measured: normalized growth

C[C@@H]1CC2C3CCC4=CC(=O)C=C[C@]4(C)[C@@]3(F)[C@@H](O)C[C@]2(C)[C@@]1(O)C(=O)COP(=O)(O)O (stereo partly drawn)
inactive: locus YAL021C, strain ccr4, active compounds read low 0.961 | locus YAL026C, strain drs2, active compounds read low 0.985 | locus YAL030W, strain snc1, active compounds read low 0.996 | locus YBL061C, strain skt5, active compounds read low 0.978 | locus YBR009C, strain hhf1, active compounds read low 0.976 | locus YBR021W, strain FUR4, active compounds read low 1.02 | locus YBR023C, strain chs3, active compounds read low 0.981 | locus YBR171W, strain sec66, active compounds read low 0.944 | locus YBR229C, strain ROT2, active compounds read low 1 | locus YBR231C, strain swc5, active compounds read low 0.955 | locus YBR279W, strain paf1, active compounds read low 0.989 | locus YCL011C, strain gbp2, active compounds read low 0.997 | locus YCL016C, strain dcc1, active compounds read low 1.02 | locus YCL029C, strain bik1, active compounds read low 1.01 | locus YCL061C, strain MRC1, active compounds read low 0.971 | locus YCL069W, strain vba3, active compounds read low 0.996 | locus YCR088W, strain abp1, active compounds read low 0.975 | locus YDL005C, strain med2, active compounds read low 0.987 | locus YDL035C, strain GPR1, active compounds read low 1.03 | locus YDL040C, strain nat1, active compounds read low 0.964 | locus YDL074C, strain BRE1, active compounds read low 1.02 | locus YDL101C, strain DUN1, active compounds read low 1.01 | locus YDL134C, strain PPH21, active compounds read low 1.02 | locus YDL185W, strain tfp1, active compounds read low 1 | locus YDL192W, strain arf1, active compounds read low 1.01 | locus YDR001C, strain nth1, active compounds read low 0.94 | locus YDR069C, strain doa4, active compounds read low 0.942 | locus YDR101C, strain arx1, active compounds read low 0.996 | locus YDR137W, strain rgp1, active compounds read low 0.97 | locus YDR159W, strain sac3, active compounds read low 0.961 | locus YDR162C, strain NBP2, active compounds read low 1.02 | locus YDR195W, strain ref2 0.936 | locus YDR297W, strain sur2, active compounds read low 0.979 | locus YDR318W, strain mcm21, active compounds read low 0.992 | locus YDR334W, strain swr1, active compounds read low 0.943 | locus YDR335W, strain msn5, active compounds read low 0.949 | locus YDR388W, active compounds read low 1 | locus YDR392W, strain spt3, active compounds read low 1.06 | locus YDR502C, strain sam2, active compounds read low 1.01 | locus YEL003W, strain gim4, active compounds read low 0.98 | locus YEL037C, strain rad23, active compounds read low 0.978 | locus YEL061C, strain CIN8 (second series), active compounds read low 0.961 | locus YEL061C, strain CIN8, active compounds read low 1.01 | locus YER015W, strain faa2, active compounds read low 0.98 | locus YER016W, strain bim1, active compounds read low 1.02 | locus YER110C, active compounds read low 1.01 | locus YER111C, strain swi4, active compounds read low 0.98 | locus YER155C, strain BEM2 (second series), active compounds read low 0.972 | locus YER155C, strain BEM2, active compounds read low 1.01 | locus YER167W, strain BCK2, active compounds read low 1.01 | locus YFR010W, strain ubp6, active compounds read low 0.936 | locus YGL078C, strain dbp3, active compounds read low 1.01 | locus YGL086W, strain mad1, active compounds read low 1.02 | locus YGL167C, strain pmr1, active compounds read low 0.954 | locus YGL173C, strain kem1, active compounds read low 1 | locus YGL227W, strain vid30, active compounds read low 0.972 | locus YGL240W, strain doc1, active compounds read low 0.957 | locus YGL248W, strain PDE1, active compounds read low 0.998 | locus YGL253W, strain hxk2, active compounds read low 0.99 | locus YGR135W, strain pre9, active compounds read low 1 | locus YGR229C, strain SMI1, active compounds read low 1.01 | locus YGR252W, strain gcn5, active compounds read low 0.929 | locus YHR013C, strain ard1, active compounds read low 1 | locus YHR027C, strain rpn1, active compounds read low 0.982 | locus YHR030C, strain SLT2, active compounds read low 1.01 and 0.995 | locus YHR079C, strain IRE1 (second series), active compounds read low 0.992 | locus YHR079C, strain IRE1, active compounds read low 1 | locus YHR094C, strain hxt1, active compounds read low 1 | locus YHR129C, strain ARP1, active compounds read low 1.01 | locus YHR142W, strain chs7, active compounds read low 0.976 | locus YHR200W, strain rpn10, active compounds read low 1 | locus YIL066C, strain RNR3, active compounds read low 1.03 | locus YIL073C, strain SPO22, active compounds read low 1.02 | locus YIL125W, strain kgd1, active compounds read low 0.994 | locus YIR030C, strain dcg1, active compounds read low 1.01 | locus YJL092W, strain hpr5, active compounds read low 0.987 | locus YJL095W, strain BCK1 (second series), active compounds read low 0.982 | locus YJL095W, strain BCK1, active compounds read low 1.01 and 0.997 | locus YJL115W, strain asf1, active compounds read low 0.959 | locus YJL129C, strain trk1, active compounds read low 0.942 | locus YJL134W, strain LCB3, active compounds read low 1.01 | locus YJL154C, strain vps35, active compounds read low 0.952 | locus YJL164C, strain tpk1, active compounds read low 1.02 | locus YJL166W, strain qcr8, active compounds read low 0.917 | locus YJL168C, strain set2, active compounds read low 0.992 | locus YJL187C, strain SWE1 (second series), active compounds read low 1.01 | locus YJL187C, strain SWE1, active compounds read low 0.988 | locus YJR043C, strain POL32, active compounds read low 1.02

— PubChem BioAssay AID1159580 (chemical genetic matrix, 2015)
